Measured potencies and affinities stand elsewhere.
Test system: Cryptococcus neoformans
Details: Concentration 32 ug.mL-1; ASSAY_TEST Inhibition of Fungal Growth; detection method Resazurin; Absorption (OD600-OD570); plate type 384well; NBS; CORNING #3640

Point of comparison: `Clc1cc(Br)cc(Cl)c1-c1ccccc1Nc1ccccc1`, Inhibition 2.48%. Against it:
- COc1cccc(N(C)c2cccc(OC)c2-c2ccc([N+](=O)[O-])cc2C)c1 — lower, -0.6%
- COc1cccc(Nc2ccccc2)c1-c1ccc([N+](=O)[O-])cc1 — lower, 1.49%
- O=[N+]([O-])c1ccc(-c2ccccc2Nc2ccccc2)cc1F — higher, 3.42%
- Cc1cccc(C)c1Nc1ccccc1-c1ccccc1[N+](=O)[O-] — higher, 4.1%
- CC(=O)c1ccc(-c2ccccc2Nc2ccccc2)cc1 — lower, 0.86%
- O=[N+]([O-])c1ccc(-c2ccccc2Nc2ccccc2)c(Cl)c1 — lower, 1.38%
- O=[N+]([O-])c1ccc(-c2ccccc2Nc2ccccc2Br)cc1 — lower, 1.33%
- Cc1cc([N+](=O)[O-])ccc1-c1ccccc1N(C)c1ccccc1 — lower, -0.44%
- O=[N+]([O-])c1ccc(-c2cccc3c2[nH]c2ccccc23)cc1 — lower, -0.08%
- O=[N+]([O-])c1ccc(-c2ccccc2Nc2ccccc2)cc1C(F)(F)F — higher, 2.9%

Source: ChEMBL document CHEMBL4513137, “CO-ADD screening of University of Manchester (UK) compounds”
